In PubChem BioAssay (EPA / NIEHS):
Values joined by “and” are separate entries in the source; they are usually repeats but may differ in a detail not shown here. Identical values can stand only once. Inconclusive results are not listed. Some structures have more than one record in an assay (separate samples or runs), and their calls can disagree. Active and inactive are the calls of the source. Rule for the calls, unless noted: active = hit-call score of the fitted dose curve at least 0.9, where 1 is the maximum; inactive = score below 0.9.

Legend:
[1] = ATG_M_61_CIS: Attagene CIS-FACTORIAL HepG2 Assay for M61 Transcription Factor (Internal Marker) (AID 2282937); conditions: HepG2 Attagene CIS-FACTORIAL M61 internal marker reporter; actives raise or lower the signal
In short: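 Transfect HepG2 with MRTUs; dose 24 h; isolate RNA; reverse-transcribe with DNase I treatment; PCR-amplify, FAM-label and cut with HpaI for 2 h at 37 C; resolve by CE. Bidirectional fitting against DMSO.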

[2] = biological target: Hypoxia-inducible factor 1-alpha (Homo sapiens) (UniProt Q16665); assay: ATG_HIF1a_CIS: Attagene CIS-FACTORIAL HepG2 Assay for human Hypoxia Inducible Factor 1 (HIF1A) (AID 2282951); conditions: HepG2 Attagene cis-factorial HIF1a reporter transcription; actives raise or lower the signal
In short: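 After 24 h chemical exposure of reporter-transfected HepG2 cells, reporter cDNA was PCR-amplified, labelled by 6-FAM primer extension (2 min 95 C, 20 s 68 C, 10 min 72 C), HpaI-cut (2 h, 37 C) and analysed by CE.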

[3] = biological target: Hepatocyte nuclear factor 6 (Homo sapiens) (UniProt Q9UBC0); assay: ATG_HNF6_CIS: Attagene CIS-FACTORIAL HepG2 Assay for human Hepatocyte Nuclear Factor 6 (HNF6) (AID 2282952); conditions: HepG2 Attagene cis-factorial HNF6 reporter transcription; actives raise or lower the signal
In short: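 Cells are HepG2 carrying transiently transfected cis-promoter reporter units. Treatment lasts 24 h, after which reporter transcripts are reverse-transcribed, amplified, FAM-labelled and sized by capillary electrophoresis. DMSO serves as baseline.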

[4] = ATG_MRE_CIS: Attagene CIS-FACTORIAL HepG2 Assay for human Metal Responsive Element (MRE) (AID 2282954); conditions: HepG2 MRE cis-reporter transcription, Attagene multiplex; actives raise or lower the signal
In short: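 HepG2 cells transiently transfected with cis-element-driven reporter units; mRNA measured 24 h after dosing. Reporter transcripts quantified by RT-PCR, FAM labelling, HpaI digestion and capillary electrophoresis; bidirectional fit versus DMSO.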

[5] = ATG_PBREM_CIS: Attagene CIS-FACTORIAL HepG2 Assay for human Phenobarbital-responsive Enhancer Module (PBREM) (AID 2282955); conditions: HepG2 PBREM cis-reporter, Attagene multiplexed transcription; actives raise or lower the signal
In short: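 Measures endogenous factor action on a phenobarbital-responsive enhancer module. HepG2 transiently carrying cis reporters, 24 h treatment, mRNA read-out by RT-PCR plus capillary electrophoresis.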

[6] = ATG_TCF_b_cat_CIS: Attagene CIS-FACTORIAL HepG2 Assay for human T-Cell-Factor with beta-catenin (TCF/b-cat) (AID 2282965); conditions: HepG2 TCF/beta-catenin cis-reporter transcription, actives raise or lower the signal
In short: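 Cells of the HepG2 line carry transiently transfected reporter units whose promoters respond to endogenous factors. Twenty-four hours post-dosing, reporter mRNA induction is measured by fluorescent RT-PCR and capillary electrophoresis, with DMSO as baseline.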

[7] = biological target: Nuclear respiratory factor 1 (Homo sapiens) (UniProt Q16656); assay: ATG_NRF1_CIS: Attagene CIS-FACTORIAL HepG2 Assay for human Nuclear Respiratory Factor 1 (NRF1) Orphan Gene (AID 2282987); conditions: HepG2 NRF1 cis-element reporter, Attagene multiplex; actives raise or lower the signal
In short: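 Measured: fluorescent reporter-specific RT-PCR products from transfected HepG2 cells, separated by capillary electrophoresis. Exposure lasted 24 h. Analysis used bidirectional curve fitting with DMSO as negative control.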

[8] = biological target: Retinoic acid receptor RXR-alpha (Homo sapiens) (UniProt P19793); assay: ATG_RXRa_TRANS: Attagene TRANS-FACTORIAL HepG2 Assay for human Retinoid X Receptor alpha (RXRa) (AID 2283012; active = hit-call score of the fitted dose curve at least 0.9, where 1 is the maximum)
In short: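 HepG2 cells transiently transfected with GAL4-UAS reporter units and chimeric RXRa-Gal4 protein, treated 24 h. Reporter mRNA measured by RT-PCR, fluorescent labelling, HpaI digestion and capillary electrophoresis. Induction fitted against DMSO.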

[9] = ATG_ISRE_CIS: Attagene CIS-FACTORIAL HepG2 Assay for human Interferon Regulatory Factor 1 (IRF1) binding to an Interferon-Stimulated Response Element (ISRE) (AID 2282948); conditions: HepG2 ISRE cis-reporter (Attagene), mRNA transcription readout; actives raise or lower the signal
In short: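 Quantitation relies on labelled RT-PCR fragments separated by capillary electrophoresis. Human HepG2 cells bearing cis-promoter reporter constructs were treated 24 h; DMSO served as baseline for bidirectional fitting.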

[10] = biological target: Heat shock factor protein 1 (Homo sapiens) (UniProt Q00613); assay: ATG_HSE_CIS: Attagene CIS-FACTORIAL HepG2 Assay for human Heat Shock Transcription Factor 1 (HSE) (AID 2282953); conditions: HepG2 HSE cis-reporter, Attagene RNA transcription; actives raise or lower the signal
In short: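 After a 24 h incubation with test chemical, transfected HepG2 cells were harvested for RNA; reporter transcripts were measured by RT-PCR and capillary electrophoresis. Values reflect gain or loss of signal relative to DMSO.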

[11] = ATG_PPRE_CIS: Attagene CIS-FACTORIAL HepG2 Assay for human Peroxisome Proliferator-activated Response Element (PPRE) (AID 2282958); conditions: HepG2 PPRE cis-element reporter, Attagene transcription factor profiling; actives raise or lower the signal
In short: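 PPRE activity in HepG2: transient cis-reporter transfection, 24 h compound incubation, reporter mRNA by RT-PCR and CE fluorescence; gain/loss fitted against DMSO.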

[12] = biological target: Nuclear receptor subfamily 4 group A member 2 (Homo sapiens) (UniProt P43354); assay: ATG_NURR1_TRANS: Attagene TRANS-FACTORIAL HepG2 Assay for human Nuclear Receptor Related Protein 1 (NURR1) (AID 2282985; active = hit-call score of the fitted dose curve at least 0.9, where 1 is the maximum); conditions: HepG2 Attagene TRANS reporter, mRNA readout
In short: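 HepG2 cells transiently transfected with NURR1-Gal4 chimera and GAL4-UAS reporter units; after 24 hr compound exposure, reporter mRNA quantified by RT-PCR and capillary electrophoresis; gain of signal fitted against DMSO.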

[13] = biological target: Transcriptional activator Myb (Homo sapiens) (UniProt P10242); assay: ATG_Myb_CIS: Attagene CIS-FACTORIAL HepG2 Assay for human Myeloblastosis (Myb) Proto-Oncogene Transcription Factor (AID 2282986); conditions: HepG2 Attagene CIS-FACTORIAL Myb reporter transcription; actives raise or lower the signal
In short: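 After 24 h of compound dosing, total RNA from transfected HepG2 cells is reverse-transcribed and the reporter sequences amplified, labeled and separated by capillary electrophoresis. Values come from bidirectional fitting against DMSO.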

[14] = biological target: Cellular tumor antigen p53 (Homo sapiens) (UniProt P04637); assay: TOX21_p53_BLA_p2_ratio: Tox21 HCT-116 p53 Agonism Beta-lactamase Assay, Ratio, Phase 2 (AID 2283592; active = hit-call score of the fitted dose curve at least 0.9, where 1 is the maximum)
In short: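 Human colon HCT116 cells with an inducible p53 beta-lactamase reporter are exposed to test chemicals for 16 h at 37C. Reporter induction is read as the 460/530 nm emission ratio after CCF4-AM loading, normalized to DMSO.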

[15] = biological target: Cellular tumor antigen p53 (Homo sapiens) (UniProt P04637); assay: TOX21_p53_BLA_p3_ratio: Tox21 HCT-116 p53 Agonism Beta-lactamase Assay, Ratio, Phase 3 (AID 2283596; active = hit-call score of the fitted dose curve at least 0.9, where 1 is the maximum)
In short: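 HCT116 p53-bla cells (4000/well) given compound in DMSO (217-fold dilution) after 5 h, incubated 16 h at 37C. CCF4-AM substrate 2 h at room temperature; 460/530 nm emission ratio, gain fitted against DMSO.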

[16] = biological target: Cellular tumor antigen p53 (Homo sapiens) (UniProt P04637); assay: TOX21_p53_BLA_p5_ratio: Tox21 HCT-116 p53 Agonism Beta-lactamase Assay, Ratio, Phase 5 (AID 2283599; active = hit-call score of the fitted dose curve at least 0.9, where 1 is the maximum)
In short: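 HCT-116 p53-bla cells (4000/well) plated 5 h, dosed with compound (217-fold DMSO dilution) for 16 h at 37 C; CCF4-AM substrate 2 h at room temperature. Activity is the 460/530 nm emission ratio (405 nm excitation), fitted in gain-of-signal direction versus DMSO.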

[17] = biological target: Cellular tumor antigen p53 (Homo sapiens) (UniProt P04637); assay: TOX21_p53_BLA_p4_ratio: Tox21 HCT-116 p53 Agonism Beta-lactamase Assay, Ratio, Phase 4 (AID 2283601; active = hit-call score of the fitted dose curve at least 0.9, where 1 is the maximum)
In short: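 HCT-116 p53 beta-lactamase reporter cells (4000/well) preincubated 5 h, then compound (217-fold dilution of DMSO stock) for 16 h at 37C. CCF4-AM substrate added 2 h at room temperature; 460/530 nm emission ratio fitted upward versus DMSO.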

[18] = biological target: Transcription factor E2F1 (Homo sapiens) (UniProt Q01094); assay: ATG_E2F_CIS: Attagene CIS-FACTORIAL HepG2 Assay for human E2F Transcription Factor 1 (AID 2282935); conditions: HepG2 Attagene cis-reporter, E2F reporter RNA transcripts; actives raise or lower the signal
In short: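 Endogenous E2F1 activity read through cis-promoter reporter units transfected into HepG2. After 24 h compound treatment, reporter mRNA measured by RT-PCR, HpaI digestion and capillary electrophoresis. Bidirectional fit versus DMSO.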

[19] = ATG_GRE_CIS: Attagene CIS-FACTORIAL HepG2 Assay for human Glucocorticoid Response Elements (GRE) (AID 2282947); conditions: HepG2 GRE cis-reporter, Attagene multiplex mRNA; actives raise or lower the signal
In short: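 Transiently transfected HepG2 cells carrying GRE cis-reporter units (endogenous TF activity) dosed 24 h; reporter mRNA quantified by RT-PCR, 6-FAM labelling, HpaI digestion and capillary electrophoresis. Bidirectional fit versus DMSO baseline.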

[20] = ATG_M_06_TRANS: Attagene TRANS-FACTORIAL HepG2 Assay for M06 Transcription Factor (Internal Marker) (AID 2282983; active = hit-call score of the fitted dose curve at least 0.9, where 1 is the maximum;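 note: reporter transcript level by RT-PCR then capillary electrophoresis fluorescence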); conditions: HepG2 Attagene TRANS M06 internal marker reporter
In short: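 Internal-marker background readout from a multiplexed TRANS reporter system in HepG2; 24 h dosing; mRNA induction quantified by RT-PCR plus capillary electrophoresis fluorescence; DMSO as negative control and baseline.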

Measured: AC50

Chain of Nuclear receptor subfamily 4 group A member 2 (Homo sapiens) (P43354 whole entry, looked up, the tested form may be a part): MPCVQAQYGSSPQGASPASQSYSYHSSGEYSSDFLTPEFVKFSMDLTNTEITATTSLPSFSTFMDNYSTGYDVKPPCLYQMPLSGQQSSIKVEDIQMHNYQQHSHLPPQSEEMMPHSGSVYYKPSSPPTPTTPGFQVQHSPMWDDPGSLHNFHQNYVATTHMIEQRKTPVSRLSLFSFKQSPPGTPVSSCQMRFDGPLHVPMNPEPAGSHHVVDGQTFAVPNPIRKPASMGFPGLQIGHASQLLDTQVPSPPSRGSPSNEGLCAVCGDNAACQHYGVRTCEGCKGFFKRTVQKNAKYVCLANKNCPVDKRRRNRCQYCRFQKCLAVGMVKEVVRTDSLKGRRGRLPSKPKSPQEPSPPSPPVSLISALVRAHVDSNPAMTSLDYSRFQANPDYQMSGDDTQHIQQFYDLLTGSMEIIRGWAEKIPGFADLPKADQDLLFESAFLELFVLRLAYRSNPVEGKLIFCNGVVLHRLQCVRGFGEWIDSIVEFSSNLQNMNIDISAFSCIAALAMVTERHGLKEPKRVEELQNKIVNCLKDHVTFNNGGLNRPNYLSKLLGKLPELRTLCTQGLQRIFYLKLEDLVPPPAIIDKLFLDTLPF
Chain of Retinoic acid receptor RXR-alpha (Homo sapiens) (P19793 whole entry, looked up, the tested form may be a part): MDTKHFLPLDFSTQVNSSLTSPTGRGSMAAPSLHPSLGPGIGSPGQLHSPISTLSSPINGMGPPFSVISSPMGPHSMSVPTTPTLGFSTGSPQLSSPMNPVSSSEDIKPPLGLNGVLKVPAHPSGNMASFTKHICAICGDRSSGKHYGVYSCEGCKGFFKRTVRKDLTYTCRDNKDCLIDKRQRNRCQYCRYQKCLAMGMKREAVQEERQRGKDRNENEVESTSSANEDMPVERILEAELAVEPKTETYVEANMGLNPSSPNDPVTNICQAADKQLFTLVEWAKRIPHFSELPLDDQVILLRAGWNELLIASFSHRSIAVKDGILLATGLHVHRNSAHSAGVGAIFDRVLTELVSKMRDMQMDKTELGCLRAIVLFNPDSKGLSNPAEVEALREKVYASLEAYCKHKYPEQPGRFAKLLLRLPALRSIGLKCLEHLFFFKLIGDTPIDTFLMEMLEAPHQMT
Chain of Hepatocyte nuclear factor 6 (Homo sapiens) (Q9UBC0 whole entry, looked up): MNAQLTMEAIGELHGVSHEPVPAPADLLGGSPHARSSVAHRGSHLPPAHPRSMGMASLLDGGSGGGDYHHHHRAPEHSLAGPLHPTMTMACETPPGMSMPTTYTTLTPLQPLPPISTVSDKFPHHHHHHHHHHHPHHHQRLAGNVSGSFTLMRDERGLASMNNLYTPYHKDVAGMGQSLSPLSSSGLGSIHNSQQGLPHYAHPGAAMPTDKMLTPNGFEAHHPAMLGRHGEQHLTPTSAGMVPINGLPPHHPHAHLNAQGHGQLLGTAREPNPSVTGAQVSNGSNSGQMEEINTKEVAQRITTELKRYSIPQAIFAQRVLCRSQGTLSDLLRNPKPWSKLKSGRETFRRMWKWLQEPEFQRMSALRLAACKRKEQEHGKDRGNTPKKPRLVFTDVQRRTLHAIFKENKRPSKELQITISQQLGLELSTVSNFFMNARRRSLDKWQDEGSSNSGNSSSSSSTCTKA
Chain of Nuclear respiratory factor 1 (Homo sapiens) (Q16656 whole entry, looked up): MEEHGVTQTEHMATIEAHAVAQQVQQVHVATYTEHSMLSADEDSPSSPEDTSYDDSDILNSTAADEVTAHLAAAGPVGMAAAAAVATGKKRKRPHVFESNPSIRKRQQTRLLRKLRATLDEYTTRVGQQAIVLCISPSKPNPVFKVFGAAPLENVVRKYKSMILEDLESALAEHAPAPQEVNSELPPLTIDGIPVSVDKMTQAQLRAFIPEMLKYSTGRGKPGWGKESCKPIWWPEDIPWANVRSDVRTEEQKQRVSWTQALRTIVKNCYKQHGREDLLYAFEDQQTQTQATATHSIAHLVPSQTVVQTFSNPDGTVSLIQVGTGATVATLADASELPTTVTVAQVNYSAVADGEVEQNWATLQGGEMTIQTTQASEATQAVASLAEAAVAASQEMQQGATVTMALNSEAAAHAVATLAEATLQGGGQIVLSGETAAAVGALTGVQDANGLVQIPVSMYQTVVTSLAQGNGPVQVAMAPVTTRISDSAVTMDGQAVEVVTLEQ
Chain of Transcriptional activator Myb (Homo sapiens) (P10242 whole entry, looked up): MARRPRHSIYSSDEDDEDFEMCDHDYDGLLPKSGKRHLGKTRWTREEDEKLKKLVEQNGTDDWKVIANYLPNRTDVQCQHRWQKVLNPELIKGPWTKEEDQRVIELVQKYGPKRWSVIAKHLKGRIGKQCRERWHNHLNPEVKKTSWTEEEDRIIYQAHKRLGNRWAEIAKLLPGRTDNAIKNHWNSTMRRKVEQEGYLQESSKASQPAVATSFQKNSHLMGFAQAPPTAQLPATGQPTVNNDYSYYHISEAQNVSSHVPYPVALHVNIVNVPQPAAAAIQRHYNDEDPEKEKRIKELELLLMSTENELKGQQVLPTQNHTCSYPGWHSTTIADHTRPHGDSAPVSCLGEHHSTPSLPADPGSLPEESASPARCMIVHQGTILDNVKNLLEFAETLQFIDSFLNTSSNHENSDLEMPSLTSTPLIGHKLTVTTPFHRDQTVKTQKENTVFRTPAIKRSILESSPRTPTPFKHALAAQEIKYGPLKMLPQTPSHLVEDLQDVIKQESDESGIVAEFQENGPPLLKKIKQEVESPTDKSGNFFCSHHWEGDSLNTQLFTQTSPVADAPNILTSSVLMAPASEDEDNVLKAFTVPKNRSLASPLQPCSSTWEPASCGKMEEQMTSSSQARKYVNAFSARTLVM
Chain of Cellular tumor antigen p53 (Homo sapiens) (P04637 whole entry, looked up): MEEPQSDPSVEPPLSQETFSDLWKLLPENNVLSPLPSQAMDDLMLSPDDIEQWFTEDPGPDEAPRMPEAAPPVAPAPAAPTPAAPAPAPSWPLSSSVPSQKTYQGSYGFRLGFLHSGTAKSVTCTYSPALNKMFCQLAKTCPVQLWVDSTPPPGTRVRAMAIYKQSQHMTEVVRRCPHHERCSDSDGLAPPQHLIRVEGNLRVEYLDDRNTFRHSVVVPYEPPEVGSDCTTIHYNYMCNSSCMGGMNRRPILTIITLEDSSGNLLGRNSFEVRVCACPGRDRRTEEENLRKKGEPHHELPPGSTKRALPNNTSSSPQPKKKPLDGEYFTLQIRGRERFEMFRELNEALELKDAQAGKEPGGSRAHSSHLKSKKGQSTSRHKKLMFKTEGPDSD
Chain of Heat shock factor protein 1 (Homo sapiens) (Q00613 whole entry, looked up): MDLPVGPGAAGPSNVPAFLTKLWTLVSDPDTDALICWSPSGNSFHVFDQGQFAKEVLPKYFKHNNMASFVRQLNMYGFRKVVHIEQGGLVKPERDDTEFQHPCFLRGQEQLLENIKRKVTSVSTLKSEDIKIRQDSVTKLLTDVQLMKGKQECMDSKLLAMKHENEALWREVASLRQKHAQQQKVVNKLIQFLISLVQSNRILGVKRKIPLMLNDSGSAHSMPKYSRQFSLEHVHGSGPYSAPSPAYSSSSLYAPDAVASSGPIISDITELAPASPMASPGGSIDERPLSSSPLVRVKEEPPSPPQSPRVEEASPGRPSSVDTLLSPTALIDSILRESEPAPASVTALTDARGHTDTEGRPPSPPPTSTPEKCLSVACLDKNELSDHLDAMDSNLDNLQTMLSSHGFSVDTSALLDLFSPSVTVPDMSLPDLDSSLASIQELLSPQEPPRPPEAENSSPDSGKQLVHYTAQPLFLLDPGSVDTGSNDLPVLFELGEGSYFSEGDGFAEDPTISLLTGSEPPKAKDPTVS
Chain of Hypoxia-inducible factor 1-alpha (Homo sapiens) (Q16665 whole entry, looked up): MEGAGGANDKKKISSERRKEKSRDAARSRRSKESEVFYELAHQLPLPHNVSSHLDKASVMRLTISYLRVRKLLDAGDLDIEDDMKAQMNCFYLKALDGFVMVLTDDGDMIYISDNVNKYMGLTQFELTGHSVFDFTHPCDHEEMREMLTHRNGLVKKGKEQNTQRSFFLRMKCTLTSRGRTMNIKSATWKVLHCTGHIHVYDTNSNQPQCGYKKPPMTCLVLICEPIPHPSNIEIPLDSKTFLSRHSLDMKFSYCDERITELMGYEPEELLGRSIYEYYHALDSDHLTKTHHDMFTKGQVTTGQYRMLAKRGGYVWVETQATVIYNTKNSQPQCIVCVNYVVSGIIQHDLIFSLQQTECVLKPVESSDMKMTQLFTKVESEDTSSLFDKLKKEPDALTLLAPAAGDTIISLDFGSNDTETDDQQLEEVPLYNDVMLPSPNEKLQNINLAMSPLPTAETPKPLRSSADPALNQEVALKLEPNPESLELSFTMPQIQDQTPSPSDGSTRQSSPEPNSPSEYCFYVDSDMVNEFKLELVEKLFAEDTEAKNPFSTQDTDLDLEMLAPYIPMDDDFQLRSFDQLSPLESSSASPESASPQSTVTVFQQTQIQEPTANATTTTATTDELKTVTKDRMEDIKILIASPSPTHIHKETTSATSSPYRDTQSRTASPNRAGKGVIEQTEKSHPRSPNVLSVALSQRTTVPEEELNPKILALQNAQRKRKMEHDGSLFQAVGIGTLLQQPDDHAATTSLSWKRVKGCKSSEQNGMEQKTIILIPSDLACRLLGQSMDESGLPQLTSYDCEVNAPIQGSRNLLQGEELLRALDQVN
Chain of Transcription factor E2F1 (Homo sapiens) (Q01094 whole entry, looked up): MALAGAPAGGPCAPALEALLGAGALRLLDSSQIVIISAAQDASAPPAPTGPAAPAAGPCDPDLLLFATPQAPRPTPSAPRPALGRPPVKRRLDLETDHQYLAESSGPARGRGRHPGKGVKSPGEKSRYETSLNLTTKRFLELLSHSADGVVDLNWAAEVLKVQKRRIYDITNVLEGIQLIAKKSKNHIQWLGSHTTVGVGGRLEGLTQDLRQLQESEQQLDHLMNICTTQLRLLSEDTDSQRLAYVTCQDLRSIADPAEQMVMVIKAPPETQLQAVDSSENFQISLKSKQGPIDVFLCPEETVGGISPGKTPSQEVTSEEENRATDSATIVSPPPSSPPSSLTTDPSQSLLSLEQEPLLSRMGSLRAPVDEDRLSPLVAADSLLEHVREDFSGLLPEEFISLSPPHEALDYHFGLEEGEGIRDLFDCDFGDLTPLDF

O=C=Nc1ccccc1
inactive: [1] | [2] | [3] | [4] | [5] | [6] | [7] | [8]

CCCOC(=O)c1ccccc1C(=O)OCCC
not listed: [4] | [5] | [8] | [18] | [19] | [20]
inactive: all other assays above

CC(C)COP(=O)(OCC(C)C)OCC(C)C
active: [11] 128 µM
not listed: [1] | [2] | [4] | [5] | [8] | [12] | [13] | [14]
inactive: all other assays above

C=CC(=O)OCC(CC)CCCC (stereo unspecified)
not listed: [1] | [7] | [18] | [20]
inactive: all other assays above

C[C@]12CCC(=O)C(O)=C1CC[C@@H]1[C@@H]2CC[C@]2(C)C(=O)CC[C@@H]12
not listed: [11] | [12] | [15] | [18] | [20]
inactive: all other assays above

CC(C)(c1cc(Cl)c(O)c(Cl)c1)c1cc(Cl)c(O)c(Cl)c1
inactive: [18] | [1] | [19] | [2] | [11] | [20] | [8] | [16] | [17]
active: [4] 58.4 µM | [6] 33.4 µM | [12] 47.9 µM | [13] 47.8 µM | [14] 37 µM and 16.5 µM | [15] 48.2 µM and 17.7 µM | [16] 24.2 µM | [17] 19.7 µM

COc1ccc(CO)cc1
not listed: [3] | [5] | [6] | [7] | [10] | [12] | [13] | [17]
inactive: all other assays above

[Cl-].[Cl-].[Cl-].[Yb+3]
inactive: [18] | [9] | [2] | [3] | [4] | [6] | [12] | [13] | [8]

COc1cc(OC)nc(Oc2cccc(Oc3nc(OC)cc(OC)n3)c2C(=O)O)n1
not listed: [4] | [8] | [9] | [14] | [17] | [19] | [20]
inactive: all other assays above

Oc1ccc(C2(c3ccc(O)cc3)c3ccccc3-c3ccccc32)cc1
active: [2] 11.1 µM | [3] 16.8 µM | [4] 13.1 µM | [14] 265 nM | [15] 906 nM | [16] 76.6 µM | [17] 67.8 µM
not listed: [5] | [7] | [9] | [10] | [18]
inactive: all other assays above
